# From PubChem
# Shown is part of a subset that was picked to be rich in hits.
# Marburg entry inh: inhibitors of Marburg virus binding or cell entry; AID 540276; hit rate 1.8% among 300,000; Marburg virus pseudotyped entry inhibition, cell reporter; Potency, µM (highest dose often 37.8 µM), for inactives: at the top dose activity change, negative = inhibition, hits mostly inhibitors; calls by dose curve; tested in HEK293 cells; further: potency means the concentration at half of the fitted maximal effect; on the % scale 0 is the no-effect control and ±100 the full control effect
# Lassa entry inh: blocks Lassa virus binding to or entry into cells | Lassa virus pseudotype entry inhibition, cell reporter | Potency, µM (doses to about 37.9 µM), for the others: at the highest dose activity change, negative = inhibition, most hits filed as inhibitors | hit rate 1.2% among 300,000; calls by dose curve; tested in HEK293 cells; further: potency means the concentration at half of the fitted maximal effect; on the % scale 0 is the no-effect control and ±100 the full control effect; nearly all actives have a fitted effect of over 50% in size
# Cycloheximide cs: counter-screen for Shiga toxin inhibitors: cycloheximide protein synthesis inhibition. cell reporter, cycloheximide protein synthesis inhibition counterscreen. max response, %. hit rate 12% among 300,000. AID 2314; in the data active means max response mostly above about 13%, no sharp cut-off; inactive means mostly below about 14%; further: read at 38.3 µM for the half of the compounds with a filed dose; 0% is about no effect
# Shiga toxin inh: inhibitors of Shiga toxin in Vero cells; Vero cells, Shiga toxin protein synthesis inhibition reporter; inhibition, % at 38.7 µM; hit rate 9.2% among 290,000; AID 2315; in the data active means inhibition mostly above about 28%, no sharp cut-off; inactive means mostly below about 43%; further: 0% is about no effect
# AMA1 RON2 block: AMA1-RON2 (P. falciparum) interaction inhibition; AlphaScreen AMA1-biotinylated RON2 peptide binding; Potency, µM (series often up to 58.2 µM), inactives show top-dose activity change, negative = inhibition, most hits filed as inhibitors; hit rate 0.2% among 360,000; active means well fitted inhibition curve with a large enough effect; inconclusive means small, poorly fitted or top-dose-only effect; inactive means no such curve, though single readings can be large or run the other way;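 further: potency means the concentration at half of the fitted maximal effect; 0% = vehicle wells and -100% = peptide control; nearly all actives have a fitted effect of over 45% in size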
#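 AMA1 (3D7) with his tag at 25 nM final met compounds first, then biotinylated RON2 peptide at 25 nM; detection used donor plus acceptor beads, 10 µg/mL apiece, read by AlphaScreen after 30 min at room temperature.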
# Numbers without * were called inactive; ? = inconclusive; nt = not tested or not shown; [ ] = another dose, or the depositor's remark.
SMILES,Marburg entry inh,Lassa entry inh,Cycloheximide cs,Shiga toxin inh,AMA1 RON2 block
CCOc1cc(N2CCOCC2)c(OCC)cc1NC(=O)c1cc(-c2ccco2)nc2ccccc12,16µM*,?,-1,10,-23%
Cc1ccc(C(=O)O/N=C(\N)c2ccc(Br)cc2)cc1C,22%,-20%,42*,130*,-4%
O=C(C[n+]1cc(-c2ccc(F)cc2)n2c1CCC2)c1cccs1,16%[46.1 µM],8%,18*,89*,1%
COC(=O)c1cc(NC(=O)/C=C/c2ccccc2)ccc1O,nt,nt,48*,121*,nt
Cc1cccc(-c2noc(CCCC(=O)NC3CCCC3)n2)c1,-24%[46.1 µM],-17%[46.1 µM],0,4,7%
COc1ccc(-n2c(C)cc(/C=C(\C#N)C(=O)NCc3ccco3)c2C)cc1,14%,-1%,47*,51*,-12%
Cc1cc(F)ccc1NC(=O)c1sc2nc(-c3cccs3)ccc2c1N,4%[46.1 µM],20%[46.1 µM],nt,nt,nt
CCOC(=O)c1sc2nc(-c3ccccc3)ccc2c1N,?,?,92*,67*,0%
O=C(CSCc1ccccc1)NNc1c(F)c(F)cc(F)c1F,3%,8%,10,34,-4%
COc1cc(C2C(C#N)=C(N)N(N(C)C)C3=C2C(=O)CC(C)(C)C3)cc(OC)c1OC (stereo not given),?,-15%[46.1 µM],-3,-4,1%
CC(Sc1ncn[nH]1)C(=O)Nc1cc(C(F)(F)F)ccc1Cl (stereo not given),nt,nt,nt,nt,14%
CN(C)c1ccc(NC(=O)CN2CCc3ccccc3C2)cc1,?,?,36*,92*,-27%
Cc1ccc(CSc2nc3c(c(N(C)C)n2)CCCC3)cc1,?,-8%,6,5,49%
Cc1cc(C(=O)N/N=C/c2ccc[nH]2)no1,2%,28%,20,45,27%
CCCCCCCCCCCC1N=C(N)NC(CCCO)=C1C(=O)OC (stereo not given),27%,8%,nt,nt,-5%
C/C(=N\NC(=O)CCc1c[nH]c2ccccc12)c1ccc([N+](=O)[O-])cc1,?,?,-4,13,1%
COc1ccccc1/C=N/NC(=O)CSc1cc(C)nc2ccccc12,?,?,7,-3,-13%
O=C(COc1ccc(F)cc1)N1CCC(Cc2ccccc2)CC1,nt,nt,14*,52,5%
O=C(CSc1nnnn1Cc1ccccc1)Nc1ccc2c(c1)OCCO2,22%,9%,23*,65,-4%
COc1ccc(Sc2ccc(/C=C3\C(=O)NN(c4ccccc4)C3=O)o2)cc1,?,0%,-2,-16,-8%
Cc1ccccc1NC(=O)CSc1nnc(C)c2ccccc12,8%[46.1 µM],1%,2,42,9%
N#C/C(=N\Nc1ccccc1)C(=N)N1CCCCCC1,nt,nt,38*,71*,-1%
CCC1Oc2ccc(C)cc2N(CC(=O)NCc2ccc(OC)cc2)C1=O (stereo not given),9%[46.1 µM],-5%[46.1 µM],nt,nt,nt
COc1ccc(/C=C/C(=O)NNC(=O)c2ccncc2)c(OC)c1,nt,nt,nt,nt,90%
Cc1ccc(C(=O)CSc2cnc3ccccc3n2)cc1C,18µM*,?,63*,70*,104%
SMILES,Marburg entry inh,Lassa entry inh,Cycloheximide cs,Shiga toxin inh,AMA1 RON2 block
CN1CCN(S(=O)(=O)c2cccc(C(=O)Nc3sc4c(c3-c3nc5ccccc5[nH]3)CCCC4)c2)CC1,16µM*,1%,16,27,15%
COC(=O)CCCCCc1ccc(C(C)=O)s1,2%[46.1 µM],2%,12*,11,11%
C[C@H](CO)N1C[C@H](C)[C@H](CN(C)C(=O)Nc2cccc(C(F)(F)F)c2)OCc2cnnn2CCCC1=O,nt,nt,nt,nt,11%
c1ccc(N=P(c2nc3ccccc3o2)(N2CCOCC2)N2CCOCC2)cc1,-2%,-11%,23*,33*,32%
O=C(Cn1cnc2ccccc2c1=O)Nc1nc2ccccc2s1,3%[46.1 µM],11%,-2,15,-12%
COc1ccc(CCNC(=O)c2c(C)oc3ncn(CC(C)C)c(=O)c23)c(OC)c1,nt,18%[46.1 µM],nt,nt,nt
FC(F)(F)Oc1ccc(Nc2nc3ccccc3o2)cc1,16%,32%,33*,77*,11%
Cc1ccc(-c2csc(NCCn3c(C)nc4cc(C(F)(F)F)ccc43)n2)cc1,nt,nt,nt,nt,-3%
CCc1ccc(NC(=O)Nc2ccon2)cc1,nt,nt,68*,62*,-13%
Cc1cc(C)c2c(-n3cccc3)c(C(=O)NCCc3ccc(Cl)cc3)sc2n1,?,13%[46.1 µM],nt,nt,nt
CCc1ccc(Nc2n[n+](C)c(-c3ccc(C(=O)O)cc3)s2)cc1,nt,nt,-1,5,nt
O=C(c1cc2nc(-c3cccs3)cc(C(F)(F)F)n2n1)N1CCCc2ccccc21,?,?,20*,26,-13%
Nc1ccc(C(=O)OCC(=O)Nc2cc([N+](=O)[O-])ccc2F)cc1,nt,nt,12*,-9,-5%
Cc1ccccc1N1CCN(C(=O)CN2C(=O)c3ccccc3C2=O)CC1,27%,19%,38*,198*,3%
O=C(Cc1ccc(Br)cc1)N1CCCCCC1,3%[46.1 µM],0%,46*,60*,-23%
COCOCCn1cc(CN2CCS(=O)(=O)N(Cc3ccc(-c4ccc(OC)cc4)cc3)C(C)C2=O)nn1 (stereo not given),?,nt,nt,nt,-4%
COc1ccc(NCc2ccc([N+](=O)[O-])s2)c(OC)c1,12%,17%,25*,34*,?
N#CC(C(=O)c1ccco1)c1ccccn1 (stereo not given),?,13%,17*,26,4%
O=C(Cn1cnc2ccccc2c1=O)c1ccc2ccccc2c1,7%,23%,56*,68*,-5%
O=C(/C=C/c1ccc(Br)cc1)NC1CCCCCC1,11%,?,17*,62*,-1%
N#Cc1nc(COc2ccc(Cl)cc2)oc1NCc1ccc2c(c1)OCO2,6%[46.1 µM],-4%,4,-25,-43%
CCCS/C(N)=N/N=C/c1ccccc1O,?,?,38*,50*,0%
CCOc1ccc2nc(SCC(=O)NC(=O)NCc3ccco3)sc2c1,-23%,?,3,2,-6%
Cc1cccc(C)c1NC(=S)N/N=C1\CC2CC=CC12 (stereo not given),-18%[46.1 µM],8%,-1,21,76%
O=C(N/N=C\c1ccc([N+](=O)[O-])o1)C1COc2ccccc2O1 (stereo not given),?,?,22*,67*,10%
SMILES,Marburg entry inh,Lassa entry inh,Cycloheximide cs,Shiga toxin inh,AMA1 RON2 block
CC(C)(C)c1ccc(OCc2ccc(C(=O)NN)o2)cc1,nt,nt,71*,116*,63%
Cc1c(Cl)cccc1NC(=S)N(Cc1cccs1)C1CCCC1,-6%,?,16*,13,4%
COc1ccc(OCC(=O)NCCc2c[nH]c3ccccc23)cc1,-18%[46.1 µM],-26%[46.1 µM],1,2,-11%
O=C(Nc1ccc(Cl)cc1)Nc1nnc(CSCc2ccccc2)s1,6%,24%,-5,-1,-6%
O=C(Nc1ccccc1CC[N+](=O)[O-])N1CCN(c2ccccc2)CC1,10µM*,-2%,13,-6,-23%
COc1ccc(/C=C2\SC(=N)N(c3nccs3)C2=O)cc1OC,?,-24%[46.1 µM],14*,-1,111%
CCCCN(C(=S)NC(=O)c1cc(OC)c(OC)c(OC)c1)c1c(N)n(Cc2ccccc2)c(=O)[nH]c1=O,-7%,-6%,-3,-6,56%
O=S1(=O)CCN(Cc2csc(-c3cccs3)n2)CC1,-9%[46.1 µM],?,31*,68*,-29%
COCc1c(C(=O)N/N=C/c2cccc3ccccc23)nnn1-c1nonc1N,nt,nt,-3,11,-1%
